In the supplement of paper PMC3334620:
The full ranking holds about 33,000 sequences; the median of “E-score (-0.5 to 0.5)” is about -0.032, and the highest 2% start at about 0.36. Many of the other results were omitted from the sample, so the highest values are more common in it than they were.

target: T1, Sko1 (UniProt Q02100); experiment: PBM E-score (8-mer binding enrichment) (E-score (-0.5 to 0.5)); higher = stronger / more preferred TF binding; details: protein concentration: 200 nM; construct: GST-full length
T1 sequence: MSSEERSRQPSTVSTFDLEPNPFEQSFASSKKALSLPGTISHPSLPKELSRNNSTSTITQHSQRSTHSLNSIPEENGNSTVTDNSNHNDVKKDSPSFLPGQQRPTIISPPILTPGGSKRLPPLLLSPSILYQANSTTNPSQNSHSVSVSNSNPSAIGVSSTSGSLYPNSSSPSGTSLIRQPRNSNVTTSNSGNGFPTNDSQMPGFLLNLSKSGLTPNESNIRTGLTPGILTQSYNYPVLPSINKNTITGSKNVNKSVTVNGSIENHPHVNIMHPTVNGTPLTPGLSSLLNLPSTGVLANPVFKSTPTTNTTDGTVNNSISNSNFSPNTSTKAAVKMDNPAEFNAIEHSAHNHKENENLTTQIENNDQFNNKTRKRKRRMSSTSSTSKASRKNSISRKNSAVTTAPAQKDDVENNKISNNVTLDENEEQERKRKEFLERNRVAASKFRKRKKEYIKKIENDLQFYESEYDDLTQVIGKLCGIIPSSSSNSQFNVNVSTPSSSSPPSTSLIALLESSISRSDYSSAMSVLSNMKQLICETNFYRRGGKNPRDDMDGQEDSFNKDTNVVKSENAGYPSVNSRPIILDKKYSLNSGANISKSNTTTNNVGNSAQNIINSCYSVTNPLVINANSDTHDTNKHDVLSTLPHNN
Procedure, shortened: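 Using PURExpress in vitro transcription/translation, GST-tagged yeast transcription factors were made in full-length or DNA-binding-domain form. These were applied at about 100-200 nM to double-stranded universal all-10-mer Agilent arrays, and bound protein was detected with fluorescent anti-GST. Scans were normalised with masliner before the Universal PBM Analysis Suite assigned E-scores to ungapped eight-base words pooled with their reverse complements.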

Sequence	PBM E-score
AGACGTAG	0.382
CTCGTAGC	-0.0204
CGCGAACC	-0.0595
ATGCACTG	-0.0475
GCGTCAGC	0.209
CCTATGCC	-0.3
ACCATTGA	0.0435
GACGTGTA	0.374
GCAACGAA	0.148
CCACGTGC	0.341
TAGCGTCA	0.398
CCGTACCA	-0.118
TCGTCACA	0.379
TACGTATA	0.483
ATTCGACA	-0.09
ACGCCAAG	-0.0349
ACAACGCC	0.0338
AACCAGAA	0.0649
ACCTGGCT	-0.232
GCGCGTCA	0.424
ACGTCAGA	0.479
ACGTATCG	0.452
CCACCTGA	-0.0745
TACACTAA	-0.0348
CGTAACTC	0.331

Sequence	PBM E-score
AGGTACTC	-0.109
AGGTGATG	0.087
ATCACTCC	-0.0415
GACGTGCC	0.266
GTAACCTA	0.192
CCCTAAAG	-0.213
GGTCTCCA	-0.19
AGCCGGAG	0.0107
ACACGCAC	0.158
GGTCACAA	-0.151
ATGTGACG	0.44
ATGTCATC	0.389
TAACATCA	0.367
ATTTATAG	0.158
CTCTGCAA	-0.0293
CGCGGAAC	-0.165
AGCGTCAG	0.154
AATGACGA	0.476
ACTGACGG	-0.104
AGCGTATC	-0.0128
GCGTAAAA	0.279
CATCCCTA	-0.124
AATACGCC	0.198
AAAACAGA	0.112
CGCGTCAG	0.222

Sequence	PBM E-score
CATACGGC	-0.0208
CGTCACCC	0.409
TACGCGCA	0.209
CGATGACA	0.283
ATGTGAGC	-0.00412
AATAAGCT	0.0887
ACGTAACA	0.464
AATTCGTA	0.386
CGACGTCG	0.209
GCAGCGGC	-0.178
GCATCTCC	-0.341
TCGTAGCA	0.217
CCTCTGCA	-0.229
GGGGCGGA	-0.338
AACGTGAT	0.333
ACACGTCG	0.335
GTGATGAA	0.111
AACGTAGT	0.414
CAGCACCG	-0.198
GCCGAGAC	-0.218
AAGTGTCT	-0.135
ACATCATC	0.43
CGTATATA	0.418
CGGAAGGA	-0.178
ATGTAATA	0.376

Sequence	PBM E-score
GTAGAGGA	-0.194
CATAAGCA	-0.085
AATCGTTA	0.23
GTAATGAA	0.281
CATGACCG	0.0181
ACAACGAA	0.0922
GCCTTCCA	-0.222
AGCGTTAT	0.0494
ATGTCGTG	0.239
AACGCAAG	0.0717
TGCTTCCA	-0.067
GTACGCAC	0.303
ATAGCACG	-0.0293
ACGAGACT	0.0545
GACACGTC	0.382
AAAACGTA	0.449
AGATTACT	0.201
ACTTAGCT	-0.211
CCACGTAC	0.374
CCGTAAGC	-0.0492
AAATGGTG	0.0316
CGTTCAAC	0.112
AGTAGGAA	-0.0265
GCAACCGC	-0.139
TTACATAA	0.407

Sequence	PBM E-score
ACGTCTTG	0.39
CCGTATAA	0.0514
CCGTGTTA	-0.0886
CAGGTTTC	-0.0189
ACGTGACC	0.292
ACACGTAT	0.463
ACGTGCGC	0.381
AGTCAACG	0.0691
CAGCATGC	-0.0382
CGTAACGC	0.34
CGTCGTAG	0.0813
AACGTAAC	0.441
CGCGTATA	0.244
CACGTCTC	0.134
GGGACAAA	-0.0851
GACGGGCA	-0.145
CATTGACG	0.412
CAATATTA	0.264
ACGAGCAG	-0.0309
AATACGAC	0.22
CGCGAATA	0.0754
GGTAAACA	0.136
TACGTAAA	0.484
ATACCTGC	-0.102
ACTCCACG	0.0133

Sequence	PBM E-score
CCACGTTC	0.0509
CATGACAC	0.258
GAAATGGC	0.00268
TAATATTA	0.362
GGTCACCA	-0.28
CGTCAGTC	0.375
GGCACGCA	-0.00979
CAAACCTG	-0.0692
GGCGCCAA	-0.179
ACCTGTCC	-0.267
ATACTTAG	-0.0209
CTAACGGA	0.007
CATTTAAA	0.178
CGTCACTA	0.445
ACACGTCC	0.214
CGAAAAGA	0.163
TGTCATAA	0.325
GCGCCCGC	-0.165
ACACGTAC	0.419
AGTACGGC	-0.101
GGACATAA	0.0688
GAAAGTGC	-0.11
TACGCCTA	0.208
CACGCGTC	0.291
AGACGCAC	0.104

Sequence	PBM E-score
CCATGACA	0.163
GCGTCATA	0.481
CGTCAATC	0.365
TAGTTACA	0.0798
CCCACTGC	-0.115
AACTGACT	-0.0679
AAACGCAA	0.335
ACGTGTTA	0.434
AAGCGTCA	0.353
AGTAATGA	0.247
GTAGCGGA	-0.0973
CGTGACAA	0.188
ACGTAAAT	0.463
CGCGGTTA	-0.0722
GCTCGTCA	0.351
ATCACCAA	0.0298
GGTCACTA	0.0129
GCGTAGGA	0.0517
ATCGTCGC	0.0155
ACGTACCA	0.444
CAGCCCTC	-0.334
CGAAGAAG	0.0371
GGCCGTCA	-0.184
ACGATGTA	0.226
AATGCGTC	0.185

Sequence	PBM E-score
CCGCGTCC	-0.00078
CTAATTAC	0.323
AAACATCA	0.189
AGGACGTG	0.153
ACCGTACG	0.145
CACGTAGA	0.39
ACTAAAGG	-0.0392
AGTCGTCA	0.37
ACTCACGC	0.14
ACGTCACC	0.489
CGGCCTAG	-0.324
CGTAATAA	0.434
GACGCGTA	0.388
AGAAACTG	0.0191
AATCAAAC	0.229
GGTGGCAA	-0.169
AAGTGTCG	0.00605
AGTAACAC	-0.0531
GCGTATCA	0.131
AATGCCCT	-0.205
CACCTGGC	-0.0659
ATCGCGTA	0.326
GTACGAAC	0.284
ACAACTAA	0.161
ACACACGA	0.213

Sequence	PBM E-score
GTACGGAA	-0.00063
GGACCCTA	-0.273
AAGTAGGC	-0.0531
ACGTATGG	0.441
CACTTACA	0.164
CTACGTGA	0.404
ACGTCGTA	0.399
GGTAACTA	0.0515
ACGACGGA	0.0966
CCTTTTAC	-0.0204
CGTCATGC	0.469
TGAAGACA	0.0964
AATGACGG	0.388
GATGACGA	0.474
GCGTAATA	0.421
AGATTGCG	0.188
CATCATAA	0.299
ATATGACC	0.00457
ACAATACT	0.151
CAATGATC	0.0721
GCGCGTCC	-0.15
GTAATTTA	0.366
CACACCCC	-0.208
GACATCAC	0.382
AGCAGGGC	-0.225

Sequence	PBM E-score
AAACGTTT	0.275
AAAACCAG	-0.0997
ACGCACGT	0.403
CGTCATTA	0.487
ACAACGGA	0.00163
GGCTCACA	-0.118
TCCCGTAA	0.11
AACGTCAC	0.471
GAGATCAC	0.00833
ACATCTCT	0.0591
AGTTGCAA	0.219
CGTGACGC	0.422
ATTGTGCA	0.076
ATGATGCC	0.244
CGACATCA	0.355
AGGCGTAA	0.206
ACTGGTTA	0.0712
CTCTAGGA	-0.335
CCGTGTGC	-0.179
ATGACATG	0.357
AAGTCCAA	0.0276
AATTTCAG	0.0849
ACTACGTA	0.484
CTTCGTAA	0.287
ACGTGCAC	0.355

Sequence	PBM E-score
GACTCTGA	-0.104
GGGCAATA	-0.14
ATTTCAAC	0.0828
CCTATGTA	-0.0157
AGGAACAT	0.176
ACACATAC	0.124
GTACATGA	0.184
GCAATGAA	0.128
AAGGATCG	0.0147
CTAATGGA	-0.158
AAACGTCT	0.341
AGTCATAA	0.0121
TCGCGTCA	0.408
AGTCGCGG	-0.312
AACATACT	0.0365
AGGCGCGG	-0.242
ACCATTAG	0.0481
CATAGAAC	-0.15
AGGTAGGG	-0.137
TAGAGCCA	-0.278
CCGCTCCG	-0.269
AGAATGAG	0.0649
ACTACTGC	-0.0692
CATTGCAG	0.0387
CTTACGGA	0.0115

Sequence	PBM E-score
CAACGTTA	0.257
CCGTCACC	0.101
AGGATGTG	-0.206
GGGACGAA	-0.164
GATCCTCC	-0.264
ACACGGGT	-0.189
AGTCATAC	0.262
AGTCGTCG	-0.148
CAATACCG	-0.186
CCGCAACG	0.0186
AAGTTCTC	-0.203
CCTGGCTC	-0.137
ACCGGCCT	-0.0244
ACCGGTGG	-0.404
CCAACGCA	0.117
TGACATAA	0.424
CAGGCCGA	-0.182
TTACGAAA	0.396
CAAGAGCA	-0.0878
ATGTCAGC	0.129
ATGCTAAT	0.209
ACAACGTG	0.218
TAGGCTCA	-0.19
AACCGCAC	0.0215
ATCATCAC	0.334

Sequence	PBM E-score
GCGTAACC	0.328
AGGTGACG	0.388
CACACGGC	-0.0173
ATCGTCAC	0.385
GTACATAA	0.306
AAACACGT	0.413
ACATCAGA	0.122
GGACGTAC	0.275
AATGCCCA	-0.173
AGCGTAAA	0.189
CGATTACC	-0.0987
CTACGTAC	0.449
CCCCAGCA	-0.157
CATCTCGC	-0.129
ACCGACGC	0.0727
CTCGGCGA	-0.0899
AAAGTCTT	0.0148
ACTTCGAT	0.0534
AGAATACG	0.304
TGGCGTAA	0.414
AGGACGTA	0.374
CTACGTTC	0.272
AGCCCTAT	-0.331
CACGTTTA	0.321
CCTCACAG	-0.175

Sequence	PBM E-score
ATCAGGTG	-0.0909
GTATGCAA	0.177
CCGTGATC	-0.255
CAGGTAAC	-0.118
GACTTTTA	0.0964
ATAGGTGC	-0.114
GGACATCA	0.205
ATGGCGTC	0.392
GCGATTAC	0.144
AAGTATTG	0.15
AATTACAT	0.375
AAACGCAT	0.0801
TCAACCGA	0.204
CCGTACCC	-0.335
GTCGTAGA	0.166
AAACTGAG	-0.159
GTACATCA	0.366
TATCATCA	0.272
GGTAATGA	0.115
TACCCTGA	-0.126
